Screens from PubChem BioAssay.
This is a sample that favours compounds with a hit; in the whole collection about 1.2% have one here.
PI5P4Ka inh = qHTS for Inhibitors of phosphatidylinositol 5-phosphate 4-kinase (PI5P4K); Phosphatidylinositol 5-phosphate 4-kinase type-2 alpha (Homo sapiens), P48426; PI5P4Kalpha enzyme, ADP-Glo luminescence, 60 min; active compounds read low; max response, %; actives 1.2% (n = 330,000); active means max response of -50% or lower; inconclusive means between -30% and -50%; inactive means -30% or higher; further: value at the top dose of about 77 µM
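Controls without substrate or without enzyme flank wells where PI5P4Kalpha converts substrate using 5 microM ATP (final). Incubation lasts 60 minutes at room temperature; ADP formed is read by ADP-Glo luminescence.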
PGK inhibitor = qHTS Assay to Find Inhibitors of Phosphoglycerate Kinase | Phosphoglycerate kinase, glycosomal (Trypanosoma brucei brucei), P07378 | actives 0.043% (n = 380,000) | PGK/GAPDH coupled, Kinase-Glo luminescence, 60 min | Potency, µM (series often up to 57.5 µM), for the others: at the highest dose activity change, negative = inhibition, usual class: inhibitors | AID 602233, 2012; further: potency means the concentration at half of the fitted maximal effect; nearly all actives have a fitted effect of over 60% in size
Target sequence (P07378 whole entry, looked up): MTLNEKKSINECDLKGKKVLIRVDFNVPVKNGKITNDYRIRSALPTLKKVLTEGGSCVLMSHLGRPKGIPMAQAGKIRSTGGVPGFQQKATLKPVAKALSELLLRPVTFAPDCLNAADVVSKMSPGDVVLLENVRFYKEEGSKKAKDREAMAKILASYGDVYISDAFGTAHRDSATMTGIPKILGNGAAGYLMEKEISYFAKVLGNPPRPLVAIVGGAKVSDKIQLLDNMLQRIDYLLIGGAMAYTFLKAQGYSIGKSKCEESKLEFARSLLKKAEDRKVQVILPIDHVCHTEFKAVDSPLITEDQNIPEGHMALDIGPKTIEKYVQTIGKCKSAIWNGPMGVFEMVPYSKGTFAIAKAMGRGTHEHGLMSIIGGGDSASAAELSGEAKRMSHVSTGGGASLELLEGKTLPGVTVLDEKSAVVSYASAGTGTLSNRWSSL
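Luminescent ATP detection (Kinase-Glo Plus) follows a 60-minute room-temperature incubation, with wells lacking PGK as controls. Buffer: 100 mM TEA (pH 7.6), 5 mM MgCl2, 0.01% Tween-20. Coupling enzyme GAPDH (100 nM final) supplies unstable 1,3-BPG in-well.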
Pin1 inh = qHTS Assay to Find Inhibitors of Pin1; Pin1 FP peptide displacement, HiFluor488, 10 min; Potency, µM (series often up to 115 µM), without a hit: top-dose activity, negative = inhibition, most hits filed as inhibitors; actives 0.009% (n = 390,000); AID 504891, 2011; active means well fitted inhibition curve with a large enough effect in the polarisation, with a control signal flat, not every such curve was filed as active; inconclusive means small, poorly fitted or top-dose-only effect, or effect the other way, or a change in a side signal; inactive means no such curve, though single readings can be large or run the other way; the % refers to the polarisation; further: potency means the concentration at half of the fitted maximal effect
Target sequence (Q13526 whole entry, looked up): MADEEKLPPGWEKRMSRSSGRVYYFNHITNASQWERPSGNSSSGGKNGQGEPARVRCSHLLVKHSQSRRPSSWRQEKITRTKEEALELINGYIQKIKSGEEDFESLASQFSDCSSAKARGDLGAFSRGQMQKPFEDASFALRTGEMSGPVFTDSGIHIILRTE
GCN5L2 inh = qHTS Assay for Inhibitors of GCN5L2. Potency, µM (series often up to 58.9 µM), for the others: at the highest dose activity change, negative = inhibition, usual class: inhibitors. actives 0.21% (n = 390,000). GCN5L2 HAT assay, ThioGlo1 CoA-SH fluorescence; further: potency means the concentration at half of the fitted maximal effect
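Enzyme at 20nM final was mixed with library compounds for 15 min at room temperature. Peptide H3(1-25) at 75uM, acetyl-CoA at 70uM and ThioGlo1 at 50uM were then added. Plates were read immediately and after 20 min (Ex340nm/Em540nm).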
GoLoco inh red = qHTS Assay for Inhibitors of RGS12 GoLoco Motif Activity (Red Fluorophore). Guanine nucleotide-binding protein G(i) subunit alpha-1 (Homo sapiens), P63096. Gai1:RGS12 GoLoco peptide FP, rhodamine, 10 min. Potency, µM (series often up to 61.6 µM), inactives show at the highest dose activity, negative = inhibition, hits mostly inhibitors. actives 0.44% (n = 230,000); active means well fitted inhibition curve with a large enough effect, not every such curve was filed as active; inactive means no such curve, though single readings can be large or run the other way; further: potency means the concentration at half of the fitted maximal effect; nearly all actives have a fitted effect of over 30% in size
PI4K2A inh = qHTS for small molecular inhibitors of PI4K2A; purified PI4K2A, ADP-Glo luminescence, 1 h; active compounds read low; activity change, negative = inhibition, % at 76.9 µM; actives 0.13% (n = 420,000); AID 1346378, 2018; in the data active means activity change below about -50%; inconclusive means mostly about -30% to -49%;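 further: -100% = wells without enzyme as full effect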
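ADP-Glo luminescence measured ADP generated by PI4K2A enzyme (4 ug/mL before mixing) with 1.2 mM PI substrate (pre-mix) and 300 microM ATP (pre-mix). Tris pH7.5 buffer with MgCl2, Triton X-100; 1 h reaction at ambient temperature.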
Numbers without * were called inactive; i = inactive; ? = inconclusive; . = not tested or not shown; ! = not confirmed by another sample. Unless noted, the call rests on the fitted dose curve; in most records, active means well fitted curve in the direction sought with a large enough effect; inconclusive means small, poorly fitted or top-dose-only effect, or another doubt; inactive means no such curve, though single readings can be large; an effect the other way counts as inactive or inconclusive. Unless noted, on the % scale 0 is the no-effect control and ±100 the full control effect.

SMILES	PI5P4Ka inh	PGK inhibitor	Pin1 inh	GCN5L2 inh	GoLoco inh red	PI4K2A inh
C/C(=N\NC(=O)c1cc2ccccc2cc1O)c1cc2ccccc2o1	-91*	-2%	25%	?	25µM*	-6
COc1ccc(C2=CC3=C(Br)C(=O)C(C)(O)C(=O)C3=CO2)cc1 (stereo unspecified)	-83*	20µM*	?	1%	6%	?
CCCCCCCCCCC1=C(C)C(=O)C(OC)=C(OC)C1=O	.	.	.	-5%	1%	.
CC(C)(O)C#Cc1ccc(C(=O)N2CCN(c3ccc(Cl)cc3)CC2)cc1	1	10%	9%	-3%	-2%	-1
O=C(O)CC/C(=N\Nc1ccc(S(=O)(=O)N2CCOCC2)cc1[N+](=O)[O-])c1cccs1	-6	-14%	-9%	-15%	1%	-5
O=C(O)c1ccc(/C=C2\SC(=S)N(NC(=O)c3ccccc3[N+](=O)[O-])C2=O)cc1	?	-3%	-20%	-11%	.	-7
O=C(CCN1C(=O)/C(=C/c2ccco2)SC1=S)Nc1ccc(O)cc1C(=O)O	-63*	?	?	-7%	.	-2
Cc1c(Cl)cccc1NC(=O)N1CCN(Cc2cc(=O)n3nc(-c4ccccc4F)sc3n2)CC1	.	4%	25%	-4%	.	-1
CCNc1ncc2nc(-c3cccs3)c(=O)n(Cc3cccs3)c2n1	.	.	.	-8%	19%	.
COc1ccc(Cn2c(C(=O)O)c(CNCc3ccc(SC)cc3)c3ccc(OC)cc32)cc1	.	11%	11%	-9%	.	5
Cc1cccc(C)c1NC(=O)CN(C)C(=O)c1cccc(-n2cccc2)c1	?	-9%	?	?	.	-7
Cc1ccc(NC(=O)CNC(=O)c2ccc(OC(F)F)cc2)cc1S(=O)(=O)N1CCCCCC1	0	-6%	10%	.	.	2
O=[N+]([O-])c1ccccc1NC(=S)N/N=C/c1ccc(O)c(O)c1	-63*	-1%	-8%	-5%	4%	-4
COc1cccc(NC(=O)C2CCC(CNS(=O)(=O)c3csc(C(N)=O)c3)CC2)c1 (stereo unspecified)	.	i	-3%	15%	.	-66*
CCOC(=O)CCCNC(=O)OC1CCC12CCC(c1ccccc1)CC2 (stereo unspecified)	.	.	.	.	.	-1
COC(=O)C1=C(C)N(CCCC(=O)O)C(=O)NC1c1ccc([N+](=O)[O-])cc1 (stereo unspecified)	-101*	-8%	-6%	.	.	1
Cc1ccccc1C(=O)Nc1nc(=S)ss1	?	-5%	3%	?	-12%	1
N#Cc1ccccc1NC(=S)NC(=O)c1cccs1	-56*	-2%	3%	-10%	.	33
CCCCCCCCCCCCCCCC[N+](C)(C)CCl	-53*	i	6%	.	.	-1
O=[N+]([O-])c1cc2no[n+]([O-])c2cc1N1CCCCC1	-80*	-1%	?	.	.	-11
COc1cc(N2C(=O)C=CC2=O)ccc1N1C(=O)C=CC1=O	-68*	-12%	?	.	.	-17
CCN1/C(=C/C(C)=C/c2sc3ccccc3[n+]2CC)Sc2ccccc21	-50*!	?	149%	-6%	-134%	-51*!
O=S(=O)(/N=C(/Nc1ccccc1)C(F)(F)F)c1ccccc1	2	i	-2%	-5%	-2%	-2
O=c1c2cc(C(F)(F)F)ccc2sn1-c1ccccc1	-102*	-9%	.	.	.	-1
CC(C)(C)c1cc(=O)n(-c2ccccc2)[nH]1	-3	-25%	?	-3%	-16%	-54*
SMILES	PI5P4Ka inh	PGK inhibitor	Pin1 inh	GCN5L2 inh	GoLoco inh red	PI4K2A inh
Cc1sc2nc(SCC(=O)Nc3ccc(Cl)c(C(=O)O)c3)[nH]c(=O)c2c1C	-5	-3%	-6%	.	.	5
Cc1ccc(C2NC(=S)NC3=C2C(=O)CCC3)cc1 (stereo unspecified)	3	4%	0%	-12%	7%	2
COC(=O)c1c(NS(=O)(=O)Cc2ccccc2)sc2c1CCCC2	.	i	0%	-13%	-7%	-2
C#CCCOC(=O)Nc1ccccc1	2	-9%	-9%	-9%	-3%	0
Cc1ccccc1-c1nc(NC2CCNCC2)c2ccccc2n1	.	.	.	-1%	-5%	.
CCOC(=O)C(C(=O)OCC)C(C(=O)OCC)N1CCOCC1 (stereo unspecified)	-2	3%	-7%	-9%	14µM*	-1
Nc1ncnc2c1c(I)cn2C1OC(CO)C(O)C1O (stereo unspecified)	.	.	.	4%	25µM*!	.
C[C@H](NC(=O)C[C@@H]1CC[C@H]2[C@@H](COC[C@H](O)CN2Cc2ccc(C(F)(F)F)cc2)O1)c1ccccc1	-7	.	.	.	.	3
CCOC(=O)c1ccc(N2CSC3=C(C#N)C(c4cccs4)CC(=O)N3C2)cc1 (stereo unspecified)	-70*	0%	-3%	?	-33%	-3
O=C1NC(=S)SC1=Cc1cccs1	-67*	i	-15%	.	.	-9
O=C(CN1C(=O)/C(=C\c2ccco2)SC1=S)Nc1ccc(O)cc1C(=O)O	-62*	?	-2%	-21%	.	-8
CCOC(=O)c1ccc(S(=O)(=O)Nc2nc3cc(S(=O)(=O)NC4=NCCCCC4)ccc3s2)cc1	-54*	-4%	-12%	-12%	12%	-12
Cc1nc(NC(=O)c2ccco2)sc1C(=O)O	?	?	0%	-8%	.	-67*
C=CCn1c(SCC(=O)NC2CCCCC2)nc2ccccc2c1=O	-5	-2%	-6%	0%	-3%	-6
Cc1cc(N2C(=O)C(O)=C(C(=O)c3cc4ccccc4o3)C2c2ccc(Br)cc2)no1 (stereo unspecified)	-67*	9%	-14%	?	.	3
Cc1c(Br)c(=O)oc2c(Br)c(O)c(O)cc12	-63*	?	?	-2%	-13%	-3
CCCOc1ccc(C2C(C(=O)c3cc4ccccc4o3)=C(O)C(=O)N2c2cc(C)on2)cc1 (stereo unspecified)	-17	0%	?	?	.	1
CNC(=O)/C(C#N)=C/c1ccc(-c2ccc(Cl)cc2)o1	0	i	-1%	-11%	20%	1
N#Cc1c(N)nc2c3c(sc(=N)c2c1N)NC(=O)CC3c1c(F)cccc1Cl (stereo unspecified)	-67*	-2%	38%	-14%	50%	-2
